# Laboratory results published in PubChem BioAssay (Tox21).
# Several values for one entry are separate records, joined by “and”; a condition that tells them apart may be missing. Equal entries are not always repeated. Inconclusive results are not listed. A call without a number means that no potency is given here. More than one record can exist for a structure, and the calls need not agree. Activity calls are given as the source filed them. Calls come from the whole dose curve; as a rule, active = well fitted curve in the direction sought with a large enough effect in the repeat runs; inconclusive = weak or mixed curves; inactive = no such curve, though single readings can be large; an effect the other way counts as inactive or inconclusive.
# Assays:
# [1] = molecular target: Cytochrome P450 2C19 (Homo sapiens) (UniProt P33261); test: Cytochrome P450 Family 2 Subfamily C Member 19 (CYP2C19) small molecule antagonists: luciferase reporter qHTS assay (AID 1671197); note: nearly all actives have a fitted effect of over 65% in size
# Procedure, shortened: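 Enzyme-substrate mix with proluciferin substrate (P450-Glo CYP2C19 system) preincubated with compounds 10 min at room temperature; NADPH regeneration solution added, 37C for 1 h; detection reagent stops reaction, luminescence read after 20 min. Ketoconazole positive control.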
# [2] = molecular target: Cytochrome P450 2C9 (Homo sapiens) (UniProt P11712); test: Cytochrome P450 Family 2 Subfamily C Member 9 (CYP2C9) small molecule antagonists: luciferase reporter qHTS assay (AID 1671198); note: nearly all actives have a fitted effect of over 50% in size
# Procedure, shortened: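 Enzyme-substrate mix preincubated with compound 10 min at room temperature; reaction started with NADPH regeneration solution, 1 h 37C. Luminescent luciferin product read after 20 min detection reagent.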
# [3] = molecular target: Cytochrome P450 1A2 (Homo sapiens) (UniProt P05177); test: Cytochrome P450 Family 1 Subfamily A Member 2 (CYP1A2) small molecule antagonists: luciferase reporter qHTS assay (AID 1671199); note: nearly all actives have a fitted effect of over 50% in size
# Procedure, shortened: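 P450-Glo CYP1A2 enzyme–proluciferin substrate mix with compound 10 min at room temperature, then NADPH regeneration 1 h at room temperature. Luciferin detection reagent added, luminescence read after 20 min; furafylline positive control.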
# [4] = molecular target: Voltage-gated inwardly rectifying potassium channel KCNH2 (Homo sapiens) (UniProt Q12809); test: Human Ether-a-go-go-Related Gene (hERG) channel small molecule antagonists: fluorescence cell-based qHTS assay (AID 1671200); note: nearly all actives have a fitted effect of over 50% in size
# Procedure, shortened: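 Thallium flux as potassium surrogate: FluxOR II dye loaded 1 h at room temperature into hERG-expressing U2OS cells, then stimulus buffer added after 10 min. Kinetic 480 nm excitation/540 nm emission read, 2 min.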
# [5] = molecular target: Cytochrome P450 3A4 (Homo sapiens) (UniProt P08684); test: Cytochrome P450 Family 3 Subfamily A Member 4 (CYP3A4) small molecule antagonists: luciferase reporter qHTS assay (AID 1671201); note: nearly all actives have a fitted effect of over 50% in size
# Procedure, shortened: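 Recombinant human CYP3A4 converts a proluciferin substrate to luciferin over 1 h at room temperature after NADPH regeneration solution is added (compound preincubated 10 min); detection reagent stops reaction, luminescence read 20 min later as relative units.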
# Potency is the fitted concentration of half-maximal effect.
# Cytochrome P450 2C19 (Homo sapiens), sequence (P33261 whole entry, looked up): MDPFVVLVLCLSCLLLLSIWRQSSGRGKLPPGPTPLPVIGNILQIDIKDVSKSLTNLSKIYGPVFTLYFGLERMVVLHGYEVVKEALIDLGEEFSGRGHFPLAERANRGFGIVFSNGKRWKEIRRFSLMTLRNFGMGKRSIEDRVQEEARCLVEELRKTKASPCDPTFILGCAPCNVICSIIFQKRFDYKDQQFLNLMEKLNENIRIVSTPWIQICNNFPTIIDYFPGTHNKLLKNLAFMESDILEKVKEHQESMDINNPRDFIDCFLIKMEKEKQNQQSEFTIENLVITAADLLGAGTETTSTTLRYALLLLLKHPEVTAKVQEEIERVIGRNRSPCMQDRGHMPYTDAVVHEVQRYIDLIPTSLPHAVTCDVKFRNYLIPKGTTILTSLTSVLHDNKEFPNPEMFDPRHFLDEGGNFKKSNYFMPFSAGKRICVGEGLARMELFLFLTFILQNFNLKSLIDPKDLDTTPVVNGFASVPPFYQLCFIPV
# Cytochrome P450 1A2 (Homo sapiens), sequence (P05177 whole entry, looked up): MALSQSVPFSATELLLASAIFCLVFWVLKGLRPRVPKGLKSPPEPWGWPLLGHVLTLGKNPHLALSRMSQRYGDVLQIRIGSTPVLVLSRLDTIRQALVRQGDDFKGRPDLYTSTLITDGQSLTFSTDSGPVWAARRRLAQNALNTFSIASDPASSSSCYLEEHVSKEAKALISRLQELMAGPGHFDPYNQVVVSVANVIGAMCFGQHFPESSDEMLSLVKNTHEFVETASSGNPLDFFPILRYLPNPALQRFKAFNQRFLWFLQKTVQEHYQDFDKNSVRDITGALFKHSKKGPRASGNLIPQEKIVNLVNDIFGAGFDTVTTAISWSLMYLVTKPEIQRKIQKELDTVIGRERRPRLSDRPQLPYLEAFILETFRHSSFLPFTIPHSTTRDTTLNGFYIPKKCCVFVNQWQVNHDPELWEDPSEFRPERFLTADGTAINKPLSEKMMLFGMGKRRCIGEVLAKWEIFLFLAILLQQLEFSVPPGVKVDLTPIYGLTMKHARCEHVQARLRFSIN
# Cytochrome P450 3A4 (Homo sapiens), sequence (P08684 whole entry, looked up): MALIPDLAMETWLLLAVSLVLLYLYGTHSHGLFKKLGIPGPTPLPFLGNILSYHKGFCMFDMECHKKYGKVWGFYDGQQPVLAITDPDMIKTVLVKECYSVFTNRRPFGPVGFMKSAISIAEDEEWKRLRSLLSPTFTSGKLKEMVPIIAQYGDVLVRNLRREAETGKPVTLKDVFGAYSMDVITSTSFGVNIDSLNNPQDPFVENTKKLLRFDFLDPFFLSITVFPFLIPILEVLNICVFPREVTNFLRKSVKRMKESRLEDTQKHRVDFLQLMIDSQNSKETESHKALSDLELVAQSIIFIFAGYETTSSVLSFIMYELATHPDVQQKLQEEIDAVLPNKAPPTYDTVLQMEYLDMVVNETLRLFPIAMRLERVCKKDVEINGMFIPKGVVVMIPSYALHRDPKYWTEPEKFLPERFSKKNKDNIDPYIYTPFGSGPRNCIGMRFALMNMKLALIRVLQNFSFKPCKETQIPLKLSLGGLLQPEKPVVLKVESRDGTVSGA
# Voltage-gated inwardly rectifying potassium channel KCNH2 (Homo sapiens), sequence (Q12809 whole entry, looked up): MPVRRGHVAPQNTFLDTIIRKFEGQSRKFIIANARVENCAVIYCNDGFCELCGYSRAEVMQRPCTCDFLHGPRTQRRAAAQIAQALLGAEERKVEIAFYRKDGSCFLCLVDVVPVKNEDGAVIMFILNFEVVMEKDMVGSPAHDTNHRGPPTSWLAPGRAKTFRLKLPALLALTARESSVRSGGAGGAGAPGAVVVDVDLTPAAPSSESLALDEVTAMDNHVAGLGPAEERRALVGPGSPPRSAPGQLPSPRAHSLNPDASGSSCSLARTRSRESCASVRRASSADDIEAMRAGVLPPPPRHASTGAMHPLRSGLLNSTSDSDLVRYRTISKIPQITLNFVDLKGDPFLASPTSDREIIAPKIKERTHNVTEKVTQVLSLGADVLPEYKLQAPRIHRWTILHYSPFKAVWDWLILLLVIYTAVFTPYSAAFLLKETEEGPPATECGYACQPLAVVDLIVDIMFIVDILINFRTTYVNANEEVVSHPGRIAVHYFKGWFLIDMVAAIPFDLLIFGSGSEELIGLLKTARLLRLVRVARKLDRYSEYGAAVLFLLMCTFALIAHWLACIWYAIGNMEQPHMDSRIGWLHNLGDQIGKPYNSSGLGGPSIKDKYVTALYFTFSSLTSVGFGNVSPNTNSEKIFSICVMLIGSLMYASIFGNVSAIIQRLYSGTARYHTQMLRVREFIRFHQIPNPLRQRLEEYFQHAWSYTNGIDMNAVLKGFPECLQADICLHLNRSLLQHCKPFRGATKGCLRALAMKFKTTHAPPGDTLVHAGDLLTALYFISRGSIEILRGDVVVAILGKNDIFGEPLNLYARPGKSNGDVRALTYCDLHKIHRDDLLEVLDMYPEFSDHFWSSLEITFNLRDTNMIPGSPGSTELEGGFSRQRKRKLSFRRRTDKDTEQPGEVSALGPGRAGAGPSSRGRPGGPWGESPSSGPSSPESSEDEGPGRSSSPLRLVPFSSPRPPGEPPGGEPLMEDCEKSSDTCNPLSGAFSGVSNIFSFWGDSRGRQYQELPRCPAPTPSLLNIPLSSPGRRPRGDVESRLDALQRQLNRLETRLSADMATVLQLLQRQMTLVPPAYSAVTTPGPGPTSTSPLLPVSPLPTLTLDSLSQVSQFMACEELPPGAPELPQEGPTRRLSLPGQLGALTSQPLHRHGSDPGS
# Cytochrome P450 2C9 (Homo sapiens), sequence (P11712 whole entry, looked up): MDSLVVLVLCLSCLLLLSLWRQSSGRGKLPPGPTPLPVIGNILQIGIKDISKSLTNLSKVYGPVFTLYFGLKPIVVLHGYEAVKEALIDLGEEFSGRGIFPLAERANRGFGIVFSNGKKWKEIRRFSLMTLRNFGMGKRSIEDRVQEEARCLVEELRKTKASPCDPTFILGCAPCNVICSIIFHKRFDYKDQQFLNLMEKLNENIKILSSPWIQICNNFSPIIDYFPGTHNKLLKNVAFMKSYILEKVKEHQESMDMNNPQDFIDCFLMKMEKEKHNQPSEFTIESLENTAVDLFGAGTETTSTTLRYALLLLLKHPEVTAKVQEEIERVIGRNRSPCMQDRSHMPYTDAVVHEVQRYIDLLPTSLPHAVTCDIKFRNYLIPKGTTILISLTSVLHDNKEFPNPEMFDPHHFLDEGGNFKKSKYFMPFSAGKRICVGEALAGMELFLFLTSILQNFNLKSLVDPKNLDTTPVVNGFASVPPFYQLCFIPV
Compound,Potency [1],Potency [2],Potency [3],Potency [4],Potency [5]
Cc1ccc(/C(=C\CN2CCCC2)c2ccccn2)cc1,inactive,inactive,inactive,18.3 µM (active) and 10.7 µM (active),inactive
Cc1ccc(C)c(O)c1,30.9 µM (active) and inactive,inactive,30.9 µM (active) and 41.1 µM (active),inactive,inactive
COC(=O)CC(=O)OC,41.6 µM (active) and inactive,inactive,inactive,inactive,inactive and 63.3 µM (active)
Nc1cc(Cl)c(N)c(Cl)c1,8.86 µM (active) and 71 µM (active),15.8 µM (active) and 39.9 µM (active),15.8 µM (active) and 35.6 µM (active),inactive,3.14 µM (active) and 17.8 µM (active)
C=C[C@H]1CN2CC[C@H]1C[C@H]2[C@H](O)c1ccnc2ccc(OC)cc12,inactive,,,,
CC(=O)[C@@]1(O)CC[C@H]2[C@@H]3C[C@H](C)C4=CC(=O)C=C[C@]4(C)[C@@]3(F)[C@@H](O)C[C@@]21C,inactive,10 µM (active) and 6.92 µM (active),inactive,inactive,
CCCOCCO,inactive,inactive,inactive,inactive,inactive
ClC/C=C/CCl,inactive,inactive,inactive,inactive,inactive
CN(C)C,inactive,inactive,inactive,inactive,inactive
CCCCCCCC/C=C\CCCCCCCC(=O)O,71.4 µM (active) and inactive,inactive,inactive,inactive,inactive
C/C=C/C(=O)N(CC)c1ccccc1C,44.8 µM (active) and 17.4 µM (active),39.9 µM (active),31.7 µM (active) and inactive,inactive,inactive
COCCOCCOCCO,inactive,inactive,inactive,inactive,inactive
Nc1ccc2c(c1)C(=O)c1ccccc1C2=O,8.78 µM (active) and 35.6 µM (active),19.6 µM (active) and 22.4 µM (active),220 nM (active) and 252 nM (active),inactive,1.24 µM (active) and 1.78 µM (active)
Brc1nc2ccccc2s1,35.5 µM (active) and inactive,inactive,31.6 µM (active) and 14.2 µM (active),inactive,inactive
O=Cc1ccccc1C=O,inactive,35.6 µM (active) and inactive,63.3 µM (active) and inactive,inactive,inactive
Cc1ccc(C(C)(C)C)c(O)c1,30.7 µM (active) and 39.9 µM (active),34.4 µM (active) and 71 µM (active),71 µM (active),inactive,inactive
C=CCCCCCCCCCC,inactive,inactive,inactive,inactive,inactive
CCOC(=O)C(C)Oc1ccc(Oc2cnc3cc(Cl)ccc3n2)cc1 (stereo not given),33.3 µM (active),23.6 µM (active),52.8 µM (active),15.9 µM (active) and 18.3 µM (active),inactive
CCO[Si](CCCNC(N)=O)(OCC)OCC,inactive and 56.4 µM (active),inactive,inactive,inactive,inactive
CC(=O)O[C@]1(C(C)=O)CC[C@H]2[C@@H]3C=C(Cl)C4=CC(=O)CC[C@]4(C)[C@H]3CC[C@@]21C,12.6 µM (active) and 4.36 µM (active),20 µM (active) and 15.5 µM (active),inactive,inactive,inactive
CC(=O)O[C@]1(C(C)=O)CC[C@H]2[C@@H]3C=C(C)C4=CC(=O)CC[C@]4(C)[C@H]3CC[C@@]21C,7.1 µM (active) and 6.92 µM (active),7.96 µM (active) and 8.71 µM (active),inactive,inactive,inactive
CC1(C)O[C@@H]2C[C@H]3[C@@H]4C[C@H](F)C5=CC(=O)C=C[C@]5(C)[C@@]4(F)[C@@H](O)C[C@]3(C)[C@]2(C(=O)CO)O1,inactive,39.9 µM (active),inactive,inactive,20 µM (active) and 3.89 µM (active)
CCC(=O)O[C@H]1[C@H](O[C@@H]2[C@@H](C)[C@H](O[C@H]3C[C@@](C)(OC)[C@@H](O)[C@H](C)O3)[C@@H](C)C(=O)O[C@H](CC)[C@@](C)(O)[C@H](O)[C@@H](C)C(=O)[C@H](C)C[C@@]2(C)O)O[C@H](C)C[C@@H]1N(C)C,47.1 µM (active) and inactive,37.4 µM (active) and inactive,inactive,inactive,265 nM (active) and 2.75 µM (active)
C=CN1CCCC1=O,inactive,inactive,inactive,inactive,inactive
CC(=O)OC(C)C,inactive,inactive,inactive,inactive,inactive
Cc1ccc(S(=O)(=O)O)cc1C,inactive,inactive,inactive,inactive,inactive
C=CCNCC=C,39.8 µM (active),inactive,inactive and 39.9 µM (active),inactive,inactive
